PubChem BioAssay (NCI)
Several values for one entry are separate records, joined by “and”; a condition that tells them apart may be missing. Equal entries are not always repeated. Compounds without any hit were thinned out: in the full panel of roughly 83,000, 20% have a hit.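 Single-concentration screen, 48 h exposure, 96-well plates. Endpoint: percent growth. Below 10 = active.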 Activity calls are given as the source filed them.

Columns and labels:
Experiment in all cases: NCI-60 one-dose screen, 48 h (100 = growth as untreated, 0 = no growth, -100 = all killed)
NCI-H23 lung = details: 10 µM
NCI-H226 lung = details: 10 µM
NCI-H322M lung = details: 10 µM
NCI-H460 lung = details: 10 µM
HOP-92 NSCLC = details: 10 µM
NCI-H522 lung = details: 10 µM unless noted
A549/ATCC NSCLC = details: 10 µM
786-0 renal = details: 10 µM
COLO 205 colon = details: 10 µM
DU-145 prostate = details: 10 µM unless noted
K-562 leukemia = details: 10 µM
MALME-3M melanoma = details: 10 µM
MDA-MB-231 breast = details: 10 µM
RXF 393 renal = details: 10 µM unless noted
SF-268 CNS = details: 10 µM
SF-295 CNS = details: 10 µM
SF-539 CNS = details: 10 µM
UACC-257 melanoma = details: 10 µM
M14 melanoma = details: 10 µM
HOP-62 NSCLC = details: 10 µM

SMILES | growth (NCI-H23 lung) | growth (NCI-H226 lung) | growth (NCI-H322M lung) | growth (NCI-H460 lung) | growth (HOP-92 NSCLC) | growth (NCI-H522 lung) | growth (A549/ATCC NSCLC) | growth (786-0 renal) | growth (COLO 205 colon) | growth (DU-145 prostate) | growth (K-562 leukemia) | growth (MALME-3M melanoma) | growth (MDA-MB-231 breast) | growth (RXF 393 renal) | growth (SF-268 CNS) | growth (SF-295 CNS) | growth (SF-539 CNS) | growth (UACC-257 melanoma) | growth (M14 melanoma) | growth (HOP-62 NSCLC)
COC(=O)C1C(O)C(C)C(O)C(C)C=C(C)C2=C3C(=C(C)C(=O)c4c(O)c(c(C)c(OC(C)=O)c43)NC(=O)C(C)=C/C=C\C(C)C(O)C(C)C1O)OCO2 (centres undefined) | 107% (inactive) | 104% (inactive) | 140% (inactive) | 114% (inactive) | -5.62% (active) | 75.3% (inactive) | 112% (inactive) | 101% (inactive) | 125% (inactive) | 115% (inactive) | 127% (inactive) | 126% (inactive) | 105% (inactive) | 125% (inactive) | 112% (inactive) | 108% (inactive) | 110% (inactive) | 118% (inactive) | 108% (inactive) | –
CS(=O)(=O)OC1CC(n2ccc(=O)[nH]c2=O)OC1COC(c1ccccc1)(c1ccccc1)c1ccccc1 (centres undefined) | 106% (inactive) | 104% (inactive) | 89.1% (inactive) | 112% (inactive) | – | 86.1% (inactive) | 101% (inactive) | – | – | 99.8% (inactive) | 98.5% (inactive) | 91.9% (inactive) | 106% (inactive) | 105% (inactive) | 103% (inactive) | 110% (inactive) | 105% (inactive) | 102% (inactive) | 88.7% (inactive) | 106% (inactive)
C[n+]1c2cc(N)ccc2cc2ccc(N)cc21 | – | -14.9% (active) [middle of 4 runs] | – | – | 43.9% (inactive) and 8.02% (active) and -29.2% (active) | – | – | – | – | – | – | -62% (active) and -11.9% (active) and -51.7% (active) | 14.5% (inactive) [middle of 4 runs] | -34.2% (active) and 5.66% (active) and -8.06% (active) | – | – | 10.8% (inactive) and 19.8% (inactive) and -3.57% (active) | – | – | –
CN(C)C(=S)SC(=S)N(C)C | 92.1% (inactive) and 108% (inactive) | 104% (inactive) | 101% (inactive) and 86% (inactive) | 98.7% (inactive) and 91.3% (inactive) | 97.9% (inactive) and 108% (inactive) | 77.4% (inactive) and 61.1% (inactive) | 95.9% (inactive) and 86.6% (inactive) | 96.7% (inactive) and 105% (inactive) | 81.5% (inactive) and 49.1% (inactive) | 108% (inactive) and 104% (inactive) | 58% (inactive) and 75.7% (inactive) | 84.7% (inactive) and 85% (inactive) | 105% (inactive) and 122% (inactive) | 108% (inactive) and 109% (inactive) | 107% (inactive) and 95.8% (inactive) | 100% (inactive) and 101% (inactive) | 93.5% (inactive) and 101% (inactive) | 96.5% (inactive) and 77.5% (inactive) | 90.5% (inactive) and 93% (inactive) | 112% (inactive) and 103% (inactive)
O=[N+]([O-])C1=C(c2ccccc2)SC=C(c2ccccc2)S1 | 79.3% (inactive) | 74% (inactive) | 92.4% (inactive) | 67.3% (inactive) | 65.9% (inactive) | 42% (inactive) | 62.4% (inactive) | 95.4% (inactive) | 86.9% (inactive) | 75.2% (inactive) | 72.7% (inactive) | 54.5% (inactive) | 69.3% (inactive) | 54.2% (inactive) | 97.9% (inactive) | 93.7% (inactive) | – | 51.3% (inactive) | 65.2% (inactive) | 74.1% (inactive)
CCCCCC(C)c1ccc(O)c(C)c1 (centres undefined) | 104% (inactive) | 96% (inactive) | 99.3% (inactive) | 107% (inactive) | 98% (inactive) | 88.2% (inactive) | 113% (inactive) | 93.6% (inactive) | 111% (inactive) | 103% (inactive) | 90.6% (inactive) | – | – | 113% (inactive) | 98.3% (inactive) | 95.5% (inactive) | 103% (inactive) | 99.3% (inactive) | 97.7% (inactive) | 98.4% (inactive)
Cc1nc(N=C(N)N)nc2ccc3ccccc3c12 | 27.6% (inactive) | 25.8% (inactive) | -3.99% (active) | -44.4% (active) | -25.5% (active) | -35.1% (active) | 20.6% (inactive) | 10.8% (inactive) | -16.4% (active) | 5.58% (active) | -4.93% (active) | -37.8% (active) | -0.868% (active) | 4.87% (active) | -25.4% (active) | 1.84% (active) | 4.58% (active) | -9.97% (active) | 4.95% (active) | -14% (active)
CCN(CC)c1ccc(NC(C(=O)c2ccccc2)c2ccccc2)cc1 (centres undefined) | 44.4% (inactive) | 60.1% (inactive) | 82.9% (inactive) | 80.4% (inactive) | 73.7% (inactive) | 21.8% (inactive) | 92.5% (inactive) | -57.1% (active) | 20.5% (inactive) | 24.4% (inactive) | 10.4% (inactive) | 28.7% (inactive) | -34.1% (active) | 4.61% (active) | -22.8% (active) | 61.2% (inactive) | -50.1% (active) | 68.3% (inactive) | 22.8% (inactive) | 123% (inactive)
